# ChEMBL document CHEMBL2218924, “A broad activity screen in support of a chemogenomic map for kinase signalling research and drug discovery” (Biochem J, 2013)
# Experiments:
# [1] = biological target: T1, Serine/threonine-protein kinase BRSK1 (Homo sapiens) (UniProt Q8TDC3); settings: at 1 µM
# T1 sequence (whole entry): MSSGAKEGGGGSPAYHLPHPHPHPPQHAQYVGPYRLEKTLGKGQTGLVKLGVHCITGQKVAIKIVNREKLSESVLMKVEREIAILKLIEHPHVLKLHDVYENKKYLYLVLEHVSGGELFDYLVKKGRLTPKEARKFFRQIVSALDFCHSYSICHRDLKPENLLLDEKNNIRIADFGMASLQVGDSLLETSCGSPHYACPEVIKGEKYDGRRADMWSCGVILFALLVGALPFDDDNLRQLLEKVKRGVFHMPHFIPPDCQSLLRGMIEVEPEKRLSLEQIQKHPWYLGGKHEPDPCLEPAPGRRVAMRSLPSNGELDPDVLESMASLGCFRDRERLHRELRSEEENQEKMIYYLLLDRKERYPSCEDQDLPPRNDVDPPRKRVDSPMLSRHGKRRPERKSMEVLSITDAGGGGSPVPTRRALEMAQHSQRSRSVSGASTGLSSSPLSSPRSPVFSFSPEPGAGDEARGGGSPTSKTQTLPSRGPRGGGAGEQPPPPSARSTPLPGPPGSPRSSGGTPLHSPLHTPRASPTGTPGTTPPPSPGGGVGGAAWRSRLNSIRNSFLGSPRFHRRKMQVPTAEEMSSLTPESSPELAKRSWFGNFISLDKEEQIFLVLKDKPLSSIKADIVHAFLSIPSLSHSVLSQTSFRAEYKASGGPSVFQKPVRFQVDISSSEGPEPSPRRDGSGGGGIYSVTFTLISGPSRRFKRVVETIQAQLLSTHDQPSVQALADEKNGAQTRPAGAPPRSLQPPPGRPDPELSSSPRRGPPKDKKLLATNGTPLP
# [2] = biological target: T1, Serine/threonine-protein kinase BRSK1 (Homo sapiens); settings: at 10 µM
# [3] = biological target: T2, Serine/threonine-protein kinase BRSK2 (Homo sapiens) (UniProt Q8IWQ3); settings: at 1 µM
# T2 sequence (whole entry): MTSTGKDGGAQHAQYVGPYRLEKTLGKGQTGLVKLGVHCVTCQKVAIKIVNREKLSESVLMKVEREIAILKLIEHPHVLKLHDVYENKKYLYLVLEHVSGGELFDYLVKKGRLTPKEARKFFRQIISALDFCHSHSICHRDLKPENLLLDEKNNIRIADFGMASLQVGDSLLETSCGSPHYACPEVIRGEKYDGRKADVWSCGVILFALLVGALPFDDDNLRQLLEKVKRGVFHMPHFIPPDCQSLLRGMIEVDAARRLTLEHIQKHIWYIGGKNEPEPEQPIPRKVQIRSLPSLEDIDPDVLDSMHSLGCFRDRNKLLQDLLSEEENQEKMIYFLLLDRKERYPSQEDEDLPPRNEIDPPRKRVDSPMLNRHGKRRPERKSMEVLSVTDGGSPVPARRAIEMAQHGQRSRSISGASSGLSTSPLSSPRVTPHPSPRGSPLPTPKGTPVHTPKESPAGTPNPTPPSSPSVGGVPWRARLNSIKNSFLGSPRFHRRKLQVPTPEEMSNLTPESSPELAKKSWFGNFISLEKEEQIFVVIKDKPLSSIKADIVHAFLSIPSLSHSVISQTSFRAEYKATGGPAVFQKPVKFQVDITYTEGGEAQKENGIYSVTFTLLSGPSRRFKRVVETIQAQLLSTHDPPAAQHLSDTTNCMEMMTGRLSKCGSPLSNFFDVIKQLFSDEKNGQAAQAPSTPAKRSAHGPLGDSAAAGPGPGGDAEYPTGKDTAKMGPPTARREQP
# [4] = biological target: T2, Serine/threonine-protein kinase BRSK2 (Homo sapiens); settings: at 10 µM
# [5] = biological target: T3, Cyclin-dependent kinase 1/cyclin B1 (Homo sapiens) (UniProt P06493+P14635); settings: at 1 µM
# T3 sequence (P06493 whole entry, looked up): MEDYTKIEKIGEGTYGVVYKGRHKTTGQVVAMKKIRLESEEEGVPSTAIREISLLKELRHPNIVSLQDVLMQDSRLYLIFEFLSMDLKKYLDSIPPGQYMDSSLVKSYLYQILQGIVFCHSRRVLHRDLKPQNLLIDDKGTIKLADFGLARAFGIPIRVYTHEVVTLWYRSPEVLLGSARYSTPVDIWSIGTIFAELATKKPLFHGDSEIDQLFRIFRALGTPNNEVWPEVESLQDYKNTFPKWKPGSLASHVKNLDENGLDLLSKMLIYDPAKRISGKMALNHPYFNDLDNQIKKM
# T3 sequence (P14635 whole entry, looked up): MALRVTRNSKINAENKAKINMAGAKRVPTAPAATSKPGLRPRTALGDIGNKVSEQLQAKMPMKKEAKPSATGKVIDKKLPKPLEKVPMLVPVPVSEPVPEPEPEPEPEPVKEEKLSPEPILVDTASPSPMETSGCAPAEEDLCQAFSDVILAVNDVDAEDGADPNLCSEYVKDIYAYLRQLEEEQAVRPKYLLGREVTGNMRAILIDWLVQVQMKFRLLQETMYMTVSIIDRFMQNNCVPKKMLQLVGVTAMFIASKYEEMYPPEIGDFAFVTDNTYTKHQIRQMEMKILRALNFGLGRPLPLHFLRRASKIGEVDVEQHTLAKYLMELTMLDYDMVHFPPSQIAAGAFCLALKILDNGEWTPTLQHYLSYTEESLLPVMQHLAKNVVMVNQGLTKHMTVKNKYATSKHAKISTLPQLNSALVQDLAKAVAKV
# [6] = biological target: T3, Cyclin-dependent kinase 1/cyclin B1 (Homo sapiens); settings: at 10 µM
# [7] = biological target: T4, Cyclin-dependent kinase 2/cyclin A (Homo sapiens) (UniProt P24941+P20248+P78396); settings: at 1 µM
# [8] = biological target: T4, Cyclin-dependent kinase 2/cyclin A (Homo sapiens); settings: at 10 µM
# [9] = biological target: T5, Cyclin-dependent kinase 2/cyclin E (Homo sapiens) (UniProt P24864+P24941+O96020); settings: at 1 µM
# [10] = biological target: T5, Cyclin-dependent kinase 2/cyclin E (Homo sapiens); settings: at 10 µM
# [11] = biological target: T6, CDK3/cyclin E (Homo sapiens) (UniProt P24864+O96020+Q00526); settings: at 1 µM
# T6 sequence (O96020 whole entry, looked up): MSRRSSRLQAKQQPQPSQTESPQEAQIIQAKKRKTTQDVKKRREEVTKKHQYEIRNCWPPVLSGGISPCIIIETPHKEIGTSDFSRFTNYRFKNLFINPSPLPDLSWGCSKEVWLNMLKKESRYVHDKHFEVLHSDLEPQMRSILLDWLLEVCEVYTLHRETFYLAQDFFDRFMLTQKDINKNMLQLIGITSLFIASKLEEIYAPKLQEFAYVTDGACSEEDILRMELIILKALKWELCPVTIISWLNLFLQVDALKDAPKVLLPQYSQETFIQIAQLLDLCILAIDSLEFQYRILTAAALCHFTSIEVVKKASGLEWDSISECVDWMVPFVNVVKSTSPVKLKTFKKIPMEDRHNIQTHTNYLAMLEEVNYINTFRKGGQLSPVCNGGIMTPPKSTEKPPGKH
# T6 sequence (P24864 whole entry, looked up): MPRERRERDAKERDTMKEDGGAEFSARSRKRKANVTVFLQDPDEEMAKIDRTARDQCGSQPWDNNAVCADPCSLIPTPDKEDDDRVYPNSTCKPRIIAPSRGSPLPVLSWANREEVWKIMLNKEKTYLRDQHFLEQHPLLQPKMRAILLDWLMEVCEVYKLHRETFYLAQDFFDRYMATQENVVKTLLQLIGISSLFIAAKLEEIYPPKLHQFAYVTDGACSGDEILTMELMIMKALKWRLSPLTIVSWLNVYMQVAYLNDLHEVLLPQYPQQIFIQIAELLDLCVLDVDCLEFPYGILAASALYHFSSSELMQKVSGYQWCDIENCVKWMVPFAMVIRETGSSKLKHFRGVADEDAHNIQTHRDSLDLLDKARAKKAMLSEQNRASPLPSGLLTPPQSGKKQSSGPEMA
# T6 sequence (Q00526 whole entry, looked up): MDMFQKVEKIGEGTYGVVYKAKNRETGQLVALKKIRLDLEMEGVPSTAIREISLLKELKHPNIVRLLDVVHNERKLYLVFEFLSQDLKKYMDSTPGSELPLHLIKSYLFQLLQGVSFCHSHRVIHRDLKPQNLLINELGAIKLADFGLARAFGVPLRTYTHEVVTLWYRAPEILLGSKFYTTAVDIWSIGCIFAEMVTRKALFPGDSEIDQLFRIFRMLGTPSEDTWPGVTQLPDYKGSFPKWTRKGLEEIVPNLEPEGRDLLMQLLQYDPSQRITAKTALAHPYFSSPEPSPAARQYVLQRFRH
# [12] = biological target: T6, CDK3/cyclin E (Homo sapiens); settings: at 10 µM
# [13] = biological target: T7, Cyclin-dependent kinase 5/CDK5 activator 1 (Homo sapiens) (UniProt Q00535+Q15078); settings: at 1 µM
# T7 sequence (Q00535 whole entry): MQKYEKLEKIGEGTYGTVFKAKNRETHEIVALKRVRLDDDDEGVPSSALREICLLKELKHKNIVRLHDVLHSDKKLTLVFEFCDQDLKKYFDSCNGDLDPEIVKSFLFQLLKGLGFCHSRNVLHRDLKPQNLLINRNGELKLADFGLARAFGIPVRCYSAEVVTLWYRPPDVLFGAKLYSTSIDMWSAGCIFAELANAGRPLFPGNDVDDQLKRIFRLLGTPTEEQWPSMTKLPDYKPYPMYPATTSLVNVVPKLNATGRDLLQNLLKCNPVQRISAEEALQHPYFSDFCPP
# T7 sequence (Q15078 99-307 partner limits assumed): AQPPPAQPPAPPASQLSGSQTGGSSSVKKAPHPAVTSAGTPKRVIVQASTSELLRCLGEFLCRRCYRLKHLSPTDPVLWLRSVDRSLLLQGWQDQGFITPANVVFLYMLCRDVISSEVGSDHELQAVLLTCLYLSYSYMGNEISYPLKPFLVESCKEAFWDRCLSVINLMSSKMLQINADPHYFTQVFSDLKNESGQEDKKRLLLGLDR
# [14] = biological target: T7, Cyclin-dependent kinase 5/CDK5 activator 1 (Homo sapiens); settings: at 10 µM
# [15] = biological target: T7, Cyclin-dependent kinase 5/CDK5 activator 1 (Homo sapiens); settings: at 1 µM; remark: listed apart in the source
# [16] = biological target: T7, Cyclin-dependent kinase 5/CDK5 activator 1 (Homo sapiens); settings: at 10 µM; remark: listed apart in the source
# [17] = biological target: T8, CDK6/cyclin D3 (Homo sapiens) (UniProt P30281+Q00534); settings: at 1 µM
# [18] = biological target: T8, CDK6/cyclin D3 (Homo sapiens); settings: at 10 µM
# [19] = biological target: T9, Cyclin-dependent kinase 7/ cyclin H (Homo sapiens) (UniProt P51946+P50613); settings: at 1 µM
# [20] = biological target: T9, Cyclin-dependent kinase 7/ cyclin H (Homo sapiens); settings: at 10 µM
SMILES,residual activity [1] [%],residual activity [2] [%],residual activity [3] [%],residual activity [4] [%],residual activity [5] [%],residual activity [6] [%],residual activity [7] [%],residual activity [8] [%],residual activity [9] [%],residual activity [10] [%],residual activity [11] [%],residual activity [12] [%],residual activity [13] [%],residual activity [14] [%],residual activity [15] [%],residual activity [16] [%],residual activity [17] [%],residual activity [18] [%],residual activity [19] [%],residual activity [20] [%]
NC(=O)Nc1sc(-c2ccc(F)cc2)cc1C(N)=O,55,15,83,18,100,57,59,21,79,26,73,43,70,33,81,33,78,33,87,61
CC(C)c1nn(-c2c(Cl)cccc2Cl)c2nc(Cc3ccc(OCCO)cc3)[nH]c(=O)c12,70,78,,93,3,0,0,0,-1,-3,-1,-1,0,-1,-1,-1,43,9,15,1
COc1ccc(-c2cnc3c(-c4ccsc4)cnn3c2)cc1,,,,,,,,,99,96,85,,,88,85,,85,96,90,
c1ccc(-c2cnc(Nc3ccc(OCCN4CCCC4)cc3)s2)cc1,46,42,,,113,62,147,70,,,81,43,64,17,71,25,38,6,70,39
O=C1NC(=O)C(c2cn(CCCn3ccnc3)c3ccccc23)=C1Nc1ccccc1,59,75,,,,,103,21,76,24,51,13,64,20,71,24,82,68,77,64
CCCCc1c(-c2ccc(O)cc2)[nH]c2nccnc12,88,88,,,29,18,,,20,16,29,6,,,,,89,33,78,51
CSc1nc(-c2ccc(F)cc2)c(-c2ccnc(NC(C)c3ccccc3)c2)[nH]1 (stereo not drawn),100,55,,,98,86,,80,96,86,93,84,,101,,,,,100,67
COc1cc2nccc(Oc3ccc(NC(=O)Nc4cc(C)on4)c(Cl)c3)c2cc1OC,65,46,,,,,106,99,,,,,,,,,96,99,99,107
O=C1Cc2c([nH]c3ccc(Br)cc23)-c2ccccc2N1,64,37,,,52,9,,,36,2,54,9,,,47,9,78,30,91,80
O=C1Nc2ccccc2/C1=C\c1c(Cl)[nH]c2ccccc12,,46,,,,68,83,57,82,58,,55,,40,,40,,32,,59
NCCNc1ncc(C(N)=O)c(Nc2cccc(C(F)(F)F)c2)n1,,,,,,43,131,65,,47,,,77,25,70,33,,,78,49
Nc1nccc(-c2c(-c3ccc(F)cc3)ncn2C2CCNCC2)n1,,,128,82,115,,79,77,,,,,,,,,,,100,68
COc1cc2c(cc1OC)-c1n[nH]c(Nc3cccc(F)c3)c1C2,,,104,,114,103,,,98,68,78,46,82,53,81,61,76,71,83,75
